Activity calls are given as the source filed them.

For assay [1], the system named is Plasmodium falciparum Sir2 (PF13_0152, Sir2A). Description: Plasmodium falciparum Sir2A binding compounds – biochemical, small-molecule microarray, 635 nm fluorescence, primary screen (AID 1098).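 Note: score merges spot fluorescence intensity with its signal-to-noise ratio.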 As to conditions: fluorescence 635 nm, higher = more signal.
Assay [2] in a line: probe aDKK1 binding to arrayed compounds – biochemical, biotinylated probe, 635/667 nm fluorescence, primary screen (AID 1099).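 Note: score merges 667nm spot fluorescence with signal to noise across triplicate slides.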 Conditions: small-molecule microarray, higher = more signal.
A short description of assay [3]: probe aCHRDL2 binding to arrayed compounds – biochemical, biotinylated probe, 635/667 nm fluorescence, primary screen (AID 1100). Conditions: small-molecule microarray, higher = more signal.
The nature of assay [4]: change in splice reporter luminescence, either direction, cell-based, HEK293, spliceosome inhibition project, primary screen (AID 1101).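 Note: HEK293 cells carrying a splicing-competent luciferase reporter gene; test concentration not given here.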 As to conditions: HEK293 splicing luciferase reporter, 24 h, higher = more signal, called active from +8 up or from −8 down. On the technique in general: A reporter such as luciferase makes a cellular process visible.
Assay [5] addresses Fibroblast growth factor 10 (Homo sapiens) (UniProt O15520). Put plainly: compounds binding fibroblast growth factor 10 – biochemical, small-molecule microarray, 635 nm fluorescence, primary screen (AID 1102). As to conditions: FGF10 binding, fluorescence 635 nm, higher = more signal.
Assay [6] concerns glycogen synthase kinase-3 (GSK3A per assay name; protocol says GSK3B). Description: compounds binding glycogen synthase kinase-3 – biochemical, small-molecule microarray, 635 nm fluorescence, GSK3A, primary screen (AID 1103). Note: the record names both GSK3A and GSK3B. Conditions: fluorescence 635 nm, higher = more signal.
Assay [7] deals with Epidermal growth factor receptor (Homo sapiens) (UniProt P00533). Put plainly: compounds binding epidermal growth factor receptor – biochemical, small-molecule microarray, 635 nm fluorescence, primary screen (AID 1104).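 Note: score merges 667 nm emission intensity with spot signal to noise over triplicate slides.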 Conditions: EGFR binding, higher = more signal.
Epidermal growth factor receptor (Homo sapiens), sequence (P00533 whole entry, looked up): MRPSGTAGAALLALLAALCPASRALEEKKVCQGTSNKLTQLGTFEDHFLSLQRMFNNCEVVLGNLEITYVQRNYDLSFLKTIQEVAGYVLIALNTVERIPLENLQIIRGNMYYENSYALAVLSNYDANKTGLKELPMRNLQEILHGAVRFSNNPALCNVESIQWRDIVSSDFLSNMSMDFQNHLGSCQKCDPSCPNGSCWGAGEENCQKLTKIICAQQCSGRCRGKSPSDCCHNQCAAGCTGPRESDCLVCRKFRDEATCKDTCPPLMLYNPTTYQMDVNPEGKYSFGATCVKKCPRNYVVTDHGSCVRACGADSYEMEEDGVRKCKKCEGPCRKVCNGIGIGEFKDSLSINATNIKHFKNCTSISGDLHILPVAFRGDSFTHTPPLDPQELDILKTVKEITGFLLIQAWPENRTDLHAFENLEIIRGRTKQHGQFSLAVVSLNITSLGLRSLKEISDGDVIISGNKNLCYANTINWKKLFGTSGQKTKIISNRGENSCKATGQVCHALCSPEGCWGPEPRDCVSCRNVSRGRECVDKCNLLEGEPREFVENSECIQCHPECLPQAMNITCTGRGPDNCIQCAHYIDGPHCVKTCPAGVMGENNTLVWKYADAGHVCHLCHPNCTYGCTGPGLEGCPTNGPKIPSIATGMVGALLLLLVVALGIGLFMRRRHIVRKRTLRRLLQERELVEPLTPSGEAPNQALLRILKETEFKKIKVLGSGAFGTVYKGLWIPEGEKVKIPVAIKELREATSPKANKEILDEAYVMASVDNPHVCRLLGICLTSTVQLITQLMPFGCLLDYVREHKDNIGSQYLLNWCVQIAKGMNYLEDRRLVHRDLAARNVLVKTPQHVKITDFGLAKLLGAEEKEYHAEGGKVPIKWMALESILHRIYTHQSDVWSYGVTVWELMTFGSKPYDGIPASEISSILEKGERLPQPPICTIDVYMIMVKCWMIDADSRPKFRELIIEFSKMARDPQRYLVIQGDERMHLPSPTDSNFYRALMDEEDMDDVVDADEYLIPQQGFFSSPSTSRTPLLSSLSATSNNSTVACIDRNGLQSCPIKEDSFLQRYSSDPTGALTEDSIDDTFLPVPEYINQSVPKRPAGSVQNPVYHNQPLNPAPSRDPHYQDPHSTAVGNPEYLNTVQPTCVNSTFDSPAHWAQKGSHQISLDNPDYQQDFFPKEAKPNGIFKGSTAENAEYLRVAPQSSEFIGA
Assay [8] deals with Follistatin-related protein 3 (Homo sapiens) (UniProt O95633). Description: compounds binding follistatin-related protein 3 – biochemical, small-molecule microarray, 635 nm fluorescence, primary screen (AID 1105).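 Note: score merges emission near 667 nm and signal to noise per printed spot across three slides.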 Conditions: FSTL3 binding, higher = more signal.
Follistatin-related protein 3 (Homo sapiens), sequence (O95633 whole entry, looked up): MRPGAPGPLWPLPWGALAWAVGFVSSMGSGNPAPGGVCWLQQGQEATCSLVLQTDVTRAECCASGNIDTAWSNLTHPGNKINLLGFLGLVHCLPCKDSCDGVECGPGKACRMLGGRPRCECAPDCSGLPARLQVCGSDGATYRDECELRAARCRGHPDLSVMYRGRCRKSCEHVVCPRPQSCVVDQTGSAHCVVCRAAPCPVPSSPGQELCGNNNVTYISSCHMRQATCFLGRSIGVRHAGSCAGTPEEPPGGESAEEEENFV
For assay [9], the target named is Dickkopf-related protein 1 (Homo sapiens) (UniProt O94907). Description: small molecules binding DKK1 protein – biochemical, small-molecule microarray, 635 nm fluorescence scan, primary screen (AID 1106).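 Note: score merges emission near 667 nm with signal to noise over three replicate slides.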 As to conditions: higher = more signal.
Dickkopf-related protein 1 (Homo sapiens), sequence (O94907 whole entry, looked up): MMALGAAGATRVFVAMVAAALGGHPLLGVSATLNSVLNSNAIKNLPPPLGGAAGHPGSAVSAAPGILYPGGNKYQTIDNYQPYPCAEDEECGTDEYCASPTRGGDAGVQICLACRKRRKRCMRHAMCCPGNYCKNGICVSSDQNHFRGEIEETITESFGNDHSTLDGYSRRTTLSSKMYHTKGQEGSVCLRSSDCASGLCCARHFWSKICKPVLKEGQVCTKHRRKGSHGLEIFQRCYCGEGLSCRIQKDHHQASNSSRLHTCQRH
The test system of assay [10] is Inhibin beta A chain (activin A). Put plainly: small molecules binding activin A – biochemical, small-molecule microarray, 635 nm fluorescence scan, primary screen (AID 1107).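 Note: mouse activin A protein probed at 4.33 µg/mL on printed slides; score merges bound-protein fluorescence near 667 nm with spot signal-to-noise.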 Conditions: INHBA, higher = more signal.
Assay [11] deals with Human papillomavirus type 1a protein E7 (residues 44-93). Description: small molecules binding HPV E7 44-93 – biochemical, small-molecule microarray, residues 44-93, 635 nm fluorescence, primary screen (AID 1108).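 Note: E7 fragment applied at 1 µg/mL in TBST for 1 h at 4 C; score combines spot fluorescence with its signal to noise ratio.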 As to conditions: fluorescence 635 nm, higher = more signal.
Assay [12] can be described thus: hepatitis C replication reporter changes, two-sided – Huh7 cells, luciferase reporter, HCV replication inhibitor project, primary screen (AID 1109).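 Note: huh7 hepatoma cells harbouring a luciferase neomycin HCV replicon reporter; luciferase luminescence as measure of HCV replicon replication; test concentration not given here.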 As to conditions: Huh7 HCV replicon luciferase reporter, 48 h; higher = more signal.
The target of assay [13] is Left-right determination factor 2 (Homo sapiens) (UniProt O00292). Description: small molecules binding LEFTY2 protein – biochemical, small-molecule microarray, 635 nm fluorescence scan, primary screen (AID 1110). As to conditions: higher = more signal.
Left-right determination factor 2 (Homo sapiens), sequence (O00292 whole entry, looked up): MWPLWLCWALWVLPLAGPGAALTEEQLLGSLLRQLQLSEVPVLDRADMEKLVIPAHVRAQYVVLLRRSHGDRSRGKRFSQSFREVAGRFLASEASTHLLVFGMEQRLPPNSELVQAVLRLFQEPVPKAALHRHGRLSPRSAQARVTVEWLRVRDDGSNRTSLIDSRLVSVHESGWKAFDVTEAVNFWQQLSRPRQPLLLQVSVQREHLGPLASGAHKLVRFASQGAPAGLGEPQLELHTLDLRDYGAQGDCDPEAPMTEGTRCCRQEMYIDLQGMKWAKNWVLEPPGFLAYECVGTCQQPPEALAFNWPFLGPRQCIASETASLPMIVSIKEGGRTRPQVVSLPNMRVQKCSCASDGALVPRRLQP
Assay [14] has as its target Calmodulin-1 (Homo sapiens) (UniProt P0DP23). Description: small molecules binding calmodulin-1 with EGTA – biochemical, small-molecule microarray, Cy5-labelled CALM1, profiling panel (AID 1111).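 Note: labelled calmodulin applied in Tris saline Tween buffer holding calcium plus EGTA and DTT.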 As to conditions: Cy5-CALM1 binding fluorescence, higher = more signal.
The target is the same in assay [15]. Description: small molecules binding Ca-loaded calmodulin-1 – biochemical, small-molecule microarray, Cy5-labelled CALM1, plus calcium, artefact control for SMM control-protein annotation, profiling panel (AID 1112).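 Note: score merges spot fluorescence with signal to noise from triplicate slides.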 As to conditions: Cy5-CALM1 binding fluorescence, higher = more signal.
Assay [16] can be described thus: probe aWnt5a binding to arrayed compounds – biochemical, biotinylated probe, 635/667 nm fluorescence, primary screen (AID 1113).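 Note: score merges 667 nm fluorescence intensity with signal-to-noise per printed feature.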 As to conditions: small-molecule microarray, higher = more signal.
The nature of assay [17]: probe aShh binding to arrayed compounds – biochemical, biotinylated probe, 635/667 nm fluorescence, primary screen (AID 1114).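 Note: probe is biotin-labelled aShh protein from a stem cell growth factor screen; measures binding of labelled protein to compounds printed on the slide; score merges feature fluorescence at 667 nm with signal-to-noise.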 As to conditions: small-molecule microarray, higher = more signal.
The nature of assay [18]: probe aNog binding to arrayed compounds – biochemical, biotinylated probe, 635/667 nm fluorescence, primary screen (AID 1115).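 Note: probe is biotinylated aNog protein used at 0.15 µg/mL for 1 h at 4 C; z-score combines 667 nm fluorescence of each spot with its signal to noise.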 Conditions: small-molecule microarray, higher = more signal.
The target of assay [19] is Torsin-1A-interacting protein 1 (Homo sapiens) (UniProt Q5JTV8). Put plainly: compound microarray binding of lysate hLAP1 – cell lysate, small-molecule microarray, COS7 lysate, 635/667 nm fluorescence, primary screen (AID 1116). As to conditions: 635 nm fluorescence, higher = more signal.
Torsin-1A-interacting protein 1 (Homo sapiens), sequence (Q5JTV8 whole entry, looked up): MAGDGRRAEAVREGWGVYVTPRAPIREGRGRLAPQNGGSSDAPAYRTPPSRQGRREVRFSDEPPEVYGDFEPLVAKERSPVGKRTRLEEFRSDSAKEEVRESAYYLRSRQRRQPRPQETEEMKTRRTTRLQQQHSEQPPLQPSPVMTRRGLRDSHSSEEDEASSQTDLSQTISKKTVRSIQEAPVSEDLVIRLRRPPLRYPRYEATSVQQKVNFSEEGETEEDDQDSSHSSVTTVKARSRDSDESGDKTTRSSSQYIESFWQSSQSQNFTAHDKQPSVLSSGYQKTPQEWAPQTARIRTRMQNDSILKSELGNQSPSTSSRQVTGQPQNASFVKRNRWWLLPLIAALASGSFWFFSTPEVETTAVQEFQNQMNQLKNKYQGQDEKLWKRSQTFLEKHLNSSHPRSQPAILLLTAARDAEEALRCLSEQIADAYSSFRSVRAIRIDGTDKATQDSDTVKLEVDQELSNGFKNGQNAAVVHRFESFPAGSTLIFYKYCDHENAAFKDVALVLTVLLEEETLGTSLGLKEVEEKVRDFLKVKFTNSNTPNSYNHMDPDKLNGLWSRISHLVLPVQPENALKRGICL
Assay [20] has as its target Alpha-bungarotoxin (Bungarus multicinctus) (UniProt P60615). Put plainly: compounds binding labelled alpha-BTX control protein – biochemical, small-molecule microarray, Alexa647 label, 635/667 nm fluorescence, artefact control for SMM control protein annotation, profiling panel (AID 1117). As to conditions: alpha-BTX-A647 binding fluorescence, higher = more signal.

Fibroblast growth factor 10 (Homo sapiens), sequence (O15520 whole entry, looked up): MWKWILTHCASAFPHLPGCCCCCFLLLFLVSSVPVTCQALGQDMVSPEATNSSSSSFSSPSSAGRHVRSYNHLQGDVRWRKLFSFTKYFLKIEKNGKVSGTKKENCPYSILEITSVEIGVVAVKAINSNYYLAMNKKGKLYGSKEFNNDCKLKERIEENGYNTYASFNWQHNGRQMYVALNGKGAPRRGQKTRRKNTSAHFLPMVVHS
Alpha-bungarotoxin (Bungarus multicinctus), sequence (P60615 whole entry, looked up): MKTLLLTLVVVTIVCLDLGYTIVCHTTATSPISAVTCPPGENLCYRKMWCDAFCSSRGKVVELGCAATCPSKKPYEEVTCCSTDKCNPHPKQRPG

With `COC(=O)C[C@H]1O[C@]2(C(=O)N(Cc3ccccc3)c3ccc(NC(C)=O)cc32)[C@@H](C)[C@@H]1[Si](C)(C)c1ccc(OC)cc1`, the composite z-score in [1] was 0.407; in [2], -0.097; in assay [3], -0.362; in assay [5], 0.802; in [6], 0.985; in [7], 0.474. Moreover, the composite z-score in assay [8] is 0.719; in assay [9], 0.599; in [10], 0.25; in [11], 0.866; in assay [13], 0.104; in [14], 0.403. Besides, the composite z-score in assay [15] was -0.352; in assay [16] it was -0.096; in assay [17], -0.2; in [18], 0.188; in assay [19], 0.538; in [20] it was 0.226. Further, the z-score in [4] was -0.703 (inactive); in assay [12], -2.23.
For the compound `O=C1c2ccccc2[C@@]2(Cc3ccccc3N(Cc3ccccc3)C2=O)[C@H](c2ccc(CO)cc2)N1C1CCCCC1`, the composite z-score in assay [1] is 1.3; in assay [2], -0.367; in assay [3] it was -0.292; in assay [5], 0.831; in assay [6] it was 0.152; in [7], 0.131. Besides, the composite z-score in assay [8] was determined as 0.41; in assay [9] it was 0.662; in assay [10], 0.784; in assay [11], 0.438; in assay [13], 0.186; in [14], 0.0329. For the same compound, the composite z-score in assay [15] was -0.105; in [16], -0.202; in assay [17], 0.0062; in assay [18], -0.444; in assay [19], -0.345; in [20], 0.0868. Moreover, the z-score was -0.322 (inactive) in [4] and -0.717 in [12].
On to `C=CC(=C)C1=CCO[C@@H]1[C@H]1CCCN1S(=O)(=O)c1ccccc1[N+](=O)[O-]`, for which the composite z-score is 0.487 in assay [1]; -0.268 in [2]; -0.268 in assay [3]; 0.925 in assay [5]; 0.168 in [6]; 0.578 in assay [7]. In addition, the composite z-score in [8] is 1.31; in assay [9] it was 0.797; in [10], 1.27; in assay [11] it was -0.0291; in assay [13] it was 0.867; in assay [14], 0.397. Further, the composite z-score is -0.112 in assay [15]; -0.101 in assay [16]; -0.0626 in [17]; -0.175 in assay [18]; 0.169 in assay [19]; 0.537 in [20]. Further, the results for the z-score in [4] and in assay [12] were -0.626 (inactive) and -1.4, respectively.
On to `O=C1OCCC=C[C@H]2OC34C=CCN(Cc5ccccc5)C(=O)[C@H]3N(CCCO)C(=O)[C@@H]4C12` (stereo not given in full), for which the composite z-score was 0.53 in [1]; -0.33 in [2]; -0.182 in assay [3]; -0.745 in [5]; -1.44 in [6]; -0.873 in assay [7]. The composite z-score in [8] was -0.512; in [9] it was -0.179; in assay [10] it was 0.399; in assay [11], -0.786; in assay [13], -0.424; in assay [14], -0.438. The composite z-score in assay [15] was 0.0072; in assay [16], -0.164; in assay [17] it was -0.206; in [18], -0.0602; in assay [19], 0.0647; in assay [20] it was -0.473. Moreover, the z-score was -1.74 (inactive) in assay [4] and -0.0946 in assay [12].
With `CO[C@H]1O[C@H](CO)[C@@H](OC(=O)Nc2ccc(Oc3ccccc3)cc2)[C@H](OC(=O)Nc2ccccc2)[C@H]1OC(=O)Nc1ccccc1`, the composite z-score in [1] was found to be 1.5; in assay [2] it was 0.636; in [3], 0.766; in assay [5], 1.35; in [6], 1.33; in [7], 0.24. For the same compound, the composite z-score was determined as 1.2 in [8]; 0.113 in assay [9]; 0.185 in assay [10]; 0.838 in assay [11]; 0.62 in [13]; 1.26 in assay [14]. Moreover, the composite z-score in assay [15] is -0.278; in [16], 0.143; in [17], -0.0789; in assay [18], 0.149; in assay [19], 1.2; in assay [20], 1.8. For the same compound, the results for the z-score in [4] and in assay [12] were 0.511 (inactive) and -2.88, respectively.
With `COc1ccc([Si](C)(C)[C@H]2[C@H](CC(=O)N(CCO)Cc3ccccc3)O[C@@]3(C(=O)N(Cc4cccc(N5CCC5=O)c4)c4ccccc43)[C@@H]2C)cc1`, the composite z-score in assay [1] was 1.32; in [2], 0.122; in [3] it was 0.0014; in assay [5] it was 0.697; in assay [6] it was 0.599; in assay [7], 0.4. In addition, the composite z-score in assay [8] stood at 0.893; in assay [9] it was 0.696; in [10], 0.928; in assay [11] it was 0.784; in assay [13] it was 0.829; in assay [14], 0.64. Further, the composite z-score in assay [15] was -0.173; in [16] it was -0.1; in assay [17] it was -0.0793; in assay [18] it was -0.0311; in assay [19] it was 0.059; in assay [20] it was 1.03. In addition, the z-score was -2.18 (inactive) in assay [4] and -3.85 in assay [12].

The values above are taken from PubChem BioAssay.
